Measured values taken from the supplement of paper PMC6555819.

Tests used:
Assay in all cases: PBM binding z-score (relative to random genomic background probes); higher = stronger binding; sequences stand for … in GC…GCGATTGACAGCGTAGAATGAAGG
[1] = test system: RARb homodimer (NR concentration 270 nM)
Method in brief: (§1)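 Antibodies against each partner of ligand-free nuclear receptor dimers (one per run) detected binding on custom Agilent 4×180K protein-binding microarrays after 1 h incubation. The double-stranded probes had 34-nt variable regions carrying direct-repeat seeds, single-nucleotide variants, half-site ablations and random human genomic background sequences. Binding z-scores, from regression-normalized fluorescence, use the random background probes as reference.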

[2] = test system: RARg:RXRa (NR concentration 270 nM, RXRa partner concentration 90 nM)
Method in brief: as §1

[3] = test system: RARg homodimer (NR concentration 270 nM)
Method in brief: as §1

[4] = test system: RXRa DBDmut IVT, anti-RXR (DBD mutation: RXRa K156A/R161A, NR concentration 90 nM)
Method in brief: as §1

[5] = test system: RXRa homodimer (NR concentration 180 nM)
Method in brief: as §1

[6] = test system: THRa:RXRa (NR concentration 90 nM, RXRa partner concentration 90 nM)
Method in brief: as §1

[7] = test system: THRa homodimer (NR concentration 90 nM)
Method in brief: as §1

[8] = test system: VDR homodimer (NR concentration 270 nM)
Method in brief: as §1

Sequence | PBM binding z-score [1] | PBM binding z-score [2] | PBM binding z-score [3] | PBM binding z-score [4] | PBM binding z-score [5] | PBM binding z-score [6] | PBM binding z-score [7] | PBM binding z-score [8]
TCATATTGGTAATACAGGTGAAAGTCGGCATCTA | 0.667 | 0.388 | 0.332 | 1.69 | 0.917 | 0.669 | 0.437 | 0.279
ATCTGTAGGTTAGCTGGGGTCATTCAGACTAGGC | 3.81 | 4.01 | 3.04 | 1.83 | 5.13 | 5.16 | 3.21 | 5.38
ACTAGTTGGTCAGCTGAGGTCCCACACAATTCGG | 0.808 | 0.425 | 0.578 | 0.281 | 0.206 | 2.75 | 0.564 | -0.00436
CCAGACAGGTGAAAAGTAACTCAGTCTGGTACGC | -0.15 | 0.316 | 0.402 | 0.15 | 0.307 | -0.0735 | -0.599 | -0.225
GGAACGAGGGCAAAGTTGACAGCATCTGTCGACG | 1.58 | 2.77 | 2.16 | 2.56 | 2.76 | 1.67 | -0.266 | 1.24
ACAGACAGGTGATGAAGGAAACTCAGGCTATCAT | 0.24 | 0.168 | 0.36 | -0.0618 | 0.38 | 0.154 | 0.0695 | -0.33
ATCTCTAGGTAAAGCTCAGTGAAAGATCGATAGA | -0.225 | 0.103 | 0.259 | -0.165 | -0.128 | 0.19 | -0.0384 | -0.271
CATACAGGGTCAGCTAGGCAAGAGTAGGGACGGC | 2.9 | 4.17 | 4.1 | 1.22 | 4.03 | 2.94 | 1 | 0.693
TCTGCTAGGTCAGTTGGTCTGCTAACGAGCTGCC | 2.11 | 1.92 | 3.27 | 0.135 | 0.318 | 1.08 | -0.124 | -0.575
CGTCCATGGTCAAAGGTCAGTGAAGAGATGACGG | 4.5 | 5.6 | 5.53 | 0.569 | 5.87 | 2.73 | -0.0105 | 0.771
CCTAGCAGGCCAATCTGGCTCACTCAAGGCTTGA | -0.747 | -0.58 | -0.5 | -0.298 | -0.743 | -0.627 | -0.709 | -1.02
CAAACTAGGTCACCGGAAGGTCTAAGTCCGCATG | 4.28 | 5.48 | 5.56 | 1.58 | 3.87 | 3.88 | 2.22 | 1.68
CCTAGCAGGCCAGGGCCACTCAAGCATTTCGCTT | -0.124 | -0.441 | -0.124 | -0.762 | -0.718 | -0.482 | -0.794 | -0.946
TCTTGTAGATCAATAGAGGTTATGAAAGTGCGCT | 1 | 1.01 | 0.611 | 1.05 | 1.55 | 2.33 | -0.187 | 0.0483
CCTACTGGGCCTTTCAGAGGTCATTGATCATATG | 3.64 | 3.43 | 2.71 | 0.749 | 3.84 | 3.04 | 1.36 | 2.8
CAAACTAGGTCAAGAGGTCAAAGTGCGCTTCCCG | 5.69 | 8.27 | 7.86 | 3.2 | 8.67 | 4.46 | 2.56 | 4.83
TCGAGTAGGGTAGTCGGGGCATTCAGCCAACATA | 0.403 | -0.271 | -0.538 | 0.261 | -0.197 | 0.368 | 0.185 | 0.229
GCATATAGGTAATCCAAGGTGAAAGTCCGATTGT | 0.964 | 0.387 | 0.453 | 0.551 | 0.399 | 4.57 | 1.35 | 0.0892
GTACCAAGGTGAATAGGTCGTTGACGAGTAGGCG | 1.93 | 2.91 | 1.53 | -0.0525 | 2.19 | 1.92 | 0.438 | 0.14
CCTAGTTGGTAAAGGTCACACACGCTATAGGTAC | 5.1 | 6.22 | 6.12 | 2.1 | 6.73 | 4.12 | 2.03 | 3.54
TCGAGTAGGTTAGTCGGGGCATTCCGCCAACATA | 0.291 | -0.0295 | -0.243 | 0.165 | 0.00868 | 1.05 | -0.473 | -0.0294
ACTAGCAGGCCAAGGGTCACTCATGATTAGTCCG | 3.68 | 4.01 | 3.58 | 0.479 | 4.18 | 2.31 | 0.0224 | 1.07
GAAACAGGGTCAAGGCCAGAGTACGCGTATTGAT | 4.02 | 5.52 | 5.06 | 2.9 | 6.17 | 3.85 | 1.44 | 2.56
CGTCCACGGTCAATGCTAGGTCAGTGAAAGCATT | 3.02 | 3.59 | 3.1 | 0.356 | 0.354 | 2.12 | 0.347 | -0.19
TTACCAAGGTGAGCGGAGGTCGTTGATCCAACTC | 1.72 | 1.31 | 1.18 | -0.227 | 1.44 | 3.73 | 0.656 | 0.886
TCCCGGAGGACACGAAGGTCAGAGCTTTCCAGAG | 3.55 | 3.07 | 3.74 | 0.527 | 1.59 | 2.83 | 1.17 | 1.11
GCGACTGGGGCATCAGCAGGTAACCATAACTTAA | 0.543 | 0.292 | 0.296 | 0.0904 | 0.119 | 0.856 | 0.168 | -0.668
TCTAGCAGGCCAGAGGGTCACTCAGGAGGTACGG | 2.75 | 2.62 | 1.67 | 0.0347 | 2.54 | 1.74 | -0.132 | 0.271
ATTGAAAGGTCGAAGGTGAGTATACCCACCCGAA | 2.54 | 4.17 | 3.76 | 1.26 | 5.43 | 2.22 | 0.13 | 0.982
